Compounds with a hit are over-represented: about 2.2% of the library has one in this group of screens.
LGR2 inh = inhibitors of bursicon-induced LGR2 CRE-luciferase signal, primary screen, cell-based, HEK293, CRE-luciferase reporter, bursicon stimulation; Drosophila bursicon receptor LGR2 (rickets); bursicon-stimulated, 4 h; inhibition, % at 9.99 µM; hit rate 0.35% among 380,000; AID 720647, 2013;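 active = drop in luminescence signal, shown as inhibition above about 50% in the replicate tests, limit read from the data, passing the limit was not always enough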;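 note: agonist challenge used bursicon conditioned medium at about half maximal strength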
TROY NFkB inh = inhibitors of TROY-driven NF-kB signaling, primary screen, Q293 LMP1-TROYcd cells, NF-kB luciferase, uHTS; hit rate 0.98% among 360,000; Q293 LMP1-TROYcd NF-kB luciferase reporter, 4 h; inhibition, % at 10 µM; AID 1347056, 2019;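 active = compounds whose plate-normalised and pattern-corrected inhibition of the luciferase reporter signal at the single screening dose is 50% or more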
TWEAK-Fn14 inh = inhibitors of TWEAK-Fn14 signaling, primary screen, luciferase reporter cells, uHTS. TWEAK-stimulated Fn14 reporter cells, luciferase luminescence, 8 h. inhibition, % at 10 µM. hit rate 2% among 360,000. AID 1159606, 2016; in the data active = inhibition above about 50%
HSP90 inh = HSP90 inhibitors, primary screen, cell lysate, luminescence; Heat shock protein HSP 90 (rabbit reticulocyte lysate; luciferase refolding); Rabbit reticulocyte lysate, luciferase refolding luminescence, 3 h; inhibition, % at 5.6 µM; hit rate 0.91% among 290,000;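 active = inhibition above the screen-wide mean plus 3 SD, computed separately per campaign, cut at about 16% in these data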;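 note: 0% = DMSO wells and 100% = 60 µM geldanamycin wells; inhibitors lower the luminescence because luciferase stays unfolded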
Active calls of the source: *; ? = inconclusive; nt = no result shown.

SMILES | LGR2 inh | TROY NFkB inh | TWEAK-Fn14 inh | HSP90 inh
C[C@@H]1CN([C@@H](C)CO)C(=O)c2cc(NC(=O)Nc3ccc(F)cc3)ccc2O[C@@H](C)CCCCO[C@H]1CN(C)C(=O)CCCN(C)C | 6.6 | nt | nt | nt
c1ccc(-c2nnnn2-c2ccccc2)cc1 | 7.1 | -8.1 | -4.3 | 0.1
Cc1noc(C)c1NC(=O)Nc1ccc2c(c1)CC(=O)N([C@H](C)CO)C[C@H](C)[C@@H](CN(C)C(=O)Nc1ccc3c(c1)OCO3)O2 | 4.8 | nt | nt | nt
CCOC(=O)c1ccccc1N/C=C/C(=O)c1cccs1 | -46.4 | 33.9 | 0.5 | 1.9
Nc1ccc(C23CC4CC(CC(O)(C4)C2)C3)cc1 | nt | 74.1* | 76.2* | 4.7
O=C(C[C@@H]1CC[C@H](NC(=O)c2ccccn2)[C@H](CO)O1)NCc1cc(F)cc(F)c1 | -7.9 | nt | nt | nt
C[C@H]1CN([C@@H](C)CO)S(=O)(=O)c2ccc(C#CCN(C)C)cc2O[C@@H]1CN(C)Cc1cccnc1 | 6.8 | nt | nt | nt
CCOC(=O)c1ccc2nc(Nc3nc4ccc(F)cc4s3)sc2c1 | 30.0 | 87.2* | 99.3* | 11.9
O=C(Nc1ccc2c(c1)[C@@H]1C[C@H](CC(=O)N3CCCCC3)O[C@H](CO)[C@@H]1O2)Nc1ccccc1F | -2.1 | nt | nt | nt
COc1ccc(C(=O)NCCNC(=O)c2ccc(OC)cc2)cc1 | -8.8 | 3.5 | -19.1 | nt
O=C(NCC[C@@H]1CC[C@@H](NC(=O)C2CCCCC2)[C@@H](CO)O1)c1cc(Cl)cc(Cl)c1 | -8.1 | nt | nt | nt
Cn1c(N2CCN(c3ccccn3)CC2)nc2c1c(=O)n(Cc1ccc(Cl)cc1)c(=O)n2C | nt | 53.9* | 52.3* | 6.5
Nc1ncn([C@@H]2O[C@H](CO)[C@@H](O)[C@H]2O)c(=O)n1 | ? | 27.9 | 72.5* | nt
COc1ccc(/C=C/c2cc(-c3ccc(C)cc3)o[n+]2C)cc1 | 46.4 | 26.4 | 58.4* | 3.0
CN(C)C(=O)C[C@H]1CC[C@@H]2[C@@H](COc3ccc(NC(=O)NCc4ccccc4)cc3C(=O)N2C)O1 | 0.2 | nt | nt | nt
COc1ccc2c(c1)CCc1cc(C(=O)N3CCN(c4ccc(N5CCOCC5)nn4)CC3)sc1-2 | nt | 56.1* | 44.9 | -4.4
C[C@H]1CN([C@@H](C)CO)S(=O)(=O)c2ccc(C#CCN(C)C)cc2O[C@H]1CN(C)C(=O)C1CCCCC1 | -23.8 | nt | nt | nt
CC(C)N(c1ccccc1)c1ccc(NC(=O)CCl)cc1 | 33.2 | 1.3 | 62.2* | 1.1
CO[C@@H]1CN(C)C(=O)c2ccc(NC(C)=O)cc2OC[C@H](C)N(C(=O)CN2CCOCC2)C[C@@H]1C | -21.0 | nt | nt | nt
O=C1ON=C(c2ccccc2)/C1=C/c1ccc(-c2ccccc2[N+](=O)[O-])o1 | -1.7 | -1.5 | 94.7* | -0.4
CCNC(=O)c1cc2c(c(-c3cccc(-c4cc5ccccc5o4)c3)n1)[C@H](CCO)N(C(=O)NC(C)C)C2 | 30.0 | 32.8 | 53.3* | nt
CN1C(=O)c2cc(NC(=O)c3ccc(F)c(F)c3)ccc2OC[C@@H]2O[C@@H](CC(=O)N[C@@H]3CCN(Cc4ccccc4)C3)CC[C@H]21 | -8.1 | nt | nt | nt
C[C@@H]1CCCCO[C@H](CN(C)S(=O)(=O)c2ccc(F)cc2)[C@H](C)CN([C@@H](C)CO)C(=O)c2cc(NC(=O)Nc3cccc4ccccc34)ccc2O1 | 0.8 | nt | nt | nt
Cc1nn(C)c(C)c1S(=O)(=O)N1CCC(C(=O)Nc2ccc3c(c2)OCCO3)CC1 | -6.8 | 66.0* | 78.9* | 5.7
N#Cc1ccccc1Sc1ccccc1C(=O)OCC(=O)NC12CC3CC(CC(C3)C1)C2 | 3.1 | 34.9 | 62.8* | 1.3
SMILES | LGR2 inh | TROY NFkB inh | TWEAK-Fn14 inh | HSP90 inh
COc1cccc(CNC(=O)c2cc3c(C)nc4ccccc4c3o2)c1 | 8.4 | 44.0 | 52.3* | 0.1
Cc1ccc(NC(=O)/C=C/c2ccc([N+](=O)[O-])s2)cc1 | -95.3 | 16.1 | 50.5* | -2.2
Cc1ccc(C(C(=O)NC2CCCCC2)N(Cc2cccnc2)C(=O)c2csnn2)cc1 (stereo not drawn) | -4.8 | 11.4 | 91.9* | 1.3
CCOc1ccc(-c2nnc(-c3cccs3)o2)cc1OCC | nt | -97.9 | -23.2 | -0.1
Cc1cccc(NC(=O)/C=C/c2ccc([N+](=O)[O-])s2)c1 | -2.7 | -39.2 | 85.0* | 0.7
COC(=O)c1c[nH]c2c1-c1cc(C(=O)OCc3ccccc3)n(S(=O)(=O)c3ccc(C)cc3)c1C(=O)C2=O | 9.0 | 57.1* | 98.9* | nt
O=C(c1ccccc1)C(CN1CCCCC1)c1ccccc1 (stereo not drawn) | ? | 7.7 | 70.7* | nt
CCS(=O)(=O)N1Cc2ccccc2CC1C(=O)N(C)CC(=O)Nc1cccc(F)c1 (stereo not drawn) | -24.4 | 58.5* | 21.4 | nt
Cc1ccc(NC(=O)COc2ncnc3ccccc23)cc1S(=O)(=O)N1CCOCC1 | 5.1 | 13.4 | 13.0 | 4.3
CC(CC1C(C#N)=C(N)SC(N)=C1C#N)c1ccccc1 (stereo not drawn) | nt | 50.4* | -1.7 | 3.7
O=[N+]([O-])c1cc([N+](=O)[O-])c2cc3ccccc3nc2c1 | 10.8 | 33.1 | 92.9* | 10.6
Cc1onc(-c2ccccc2)c1NC(=O)Nc1c(-c2ccccc2)noc1C | nt | -10.4 | -0.5 | -4.0
CC(=NC1CC1)c1c(-c2ccccc2)[nH]n(-c2nc3ccccc3s2)c1=O | nt | -6.7 | 41.8 | 4.8
O=C(Nc1ccc2c(c1)[C@@H]1C[C@@H](CC(=O)N3CCc4ccccc4C3)O[C@@H](CO)[C@@H]1O2)C1CCOCC1 | 12.2 | nt | nt | nt
C=CCn1c(CSCc2ccc(C)cc2)nnc1SCC(=O)NCc1ccccc1 | -16.6 | nt | 73.9* | 0.8
O=C(CCl)Nc1ccc(-c2ccccc2)cc1 | nt | -41.8 | 32.1 | 3.5
CC[C@H]1CN2CCc3cc(OC)c(OC)cc3C2C[C@@H]1C[C@H]1NCCc2cc(OC)c(OC)cc21 (stereo partly drawn) | 102.6* | 85.8* | 95.4* | nt
O=C(NCCC1=CCCCC1)NC12CC3CC(CC(C3)C1)C2 | nt | 62.6* | 48.4 | 14.9
O=C(C[C@@H]1C[C@@H]2c3cc(NC(=O)Nc4ccc(C(F)(F)F)cc4)ccc3O[C@@H]2[C@@H](CO)O1)NC1CCCCC1 | 1.2 | nt | nt | nt
O=C(Cn1ccccc1=S)c1ccc(Cl)c(Cl)c1 | 4.6 | 17.4 | 7.8 | nt
COc1ccc2c3c(n(C)c2c1)[C@@H](CO)N(C(=O)C1CC1)CC31CN(C(=O)CN(C)C)C1 | 1.3 | nt | nt | nt
